Compound activity from PubChem BioAssay.
Pf growth 48h: P. falciparum growth inhibition at 48 hours (one generation) | P. falciparum luciferase growth in erythrocytes, 48 h | Potency, µM (titrated, usually from 28.7 µM), usual class: inhibitors | 310,000 tested, 5.9% active | AID 504832
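Firefly luciferase activity from engineered P. falciparum reports growth; inhibitors lower the luminescent signal. Cultures contained 2% hematocrit erythrocytes at 0.1% final parasitemia.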
CHX counter: counter-screen hit for Shiga toxin inhibitors, cycloheximide | cell reporter, cycloheximide protein synthesis inhibition counterscreen | max response, % | 300,000 tested, 12% active; in the data active means max response mostly above about 13%, no sharp cut-off; inactive means mostly below about 14%; further: read at 38.3 µM for the half of the compounds with a filed dose
AMA1-RON2 inh: disrupts binding of P. falciparum AMA1 to RON2; AlphaScreen AMA1-biotinylated RON2 peptide binding; Potency, µM (titrated, usually from 58.2 µM), most hits filed as inhibitors; 360,000 tested, 0.2% active; AID 720542; further: nearly all actives have a fitted effect of over 45% in size
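AMA1 (3D7) with his tag at 25 nM final met compounds first, then biotinylated RON2 peptide at 25 nM; detection used donor plus acceptor beads, 10 µg/mL apiece, read by AlphaScreen after 30 min at room temperature.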
Shiga inhibitor: Shiga toxin inhibition | Vero cells, Shiga toxin protein synthesis inhibition reporter | inhibition, % at 38.7 µM | 290,000 tested, 9.2% active | AID 2315; in the data active means inhibition mostly above about 28%, no sharp cut-off; inactive means mostly below about 43%
Pf growth 96h: P. falciparum growth inhibition at 96 hour, primary screen for plastid delayed-death inhibitors | Potency, µM (top dose mostly 28.7 µM), actives largely listed as inhibitors | P. falciparum luciferase reporter growth, 96 h | 320,000 tested, 6.9% active
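Cell-based qHTS: luciferase-tagged P. falciparum in erythrocytes (2% hematocrit, 0.05% parasitemia final) incubated with compounds for 96 hours, 37 C, 5% CO2; luciferase detection reagent then added and luminescence measured.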
SARS PLP yeast: blocks SARS-CoV papain-like protease in a yeast assay. S. cerevisiae expressing SARS-CoV PLpro, growth rescue. Potency, µM (doses to about 32.9 µM), usual class: activators. 330,000 tested, 0.19% active; calls by dose curve; further: nearly all actives have a fitted effect of over 55% in size
A number is an active result; . = inactive; ? = inconclusive; / = not tested or not shown; + = active, no number; [ ] = remark or other dose. Shown are actives, neighbours in structure and some others; about 19% of the full set was active somewhere. Unless noted, the call rests on the fitted dose curve; in most records, active means well fitted curve in the direction sought with a large enough effect; inconclusive means small, poorly fitted or top-dose-only effect, or another doubt; inactive means no such curve, though single readings can be large; an effect the other way counts as inactive or inconclusive.

SMILES | Pf growth 48h | CHX counter | AMA1-RON2 inh | Shiga inhibitor | Pf growth 96h | SARS PLP yeast
O=C(Nc1cccc(Cl)c1)N1CCC(CO)(CCOc2ccccc2)CC1 | . | . | . | . | 13µM | .
COc1ccc(-c2cc(=O)oc3cc(OCC(=O)NCc4ccccn4)ccc23)cc1 | . | . | . | . | ? | .
CN1CCN(C(=S)c2cn(CCOc3ccccc3F)c3ccccc23)CC1 | ? | . | ? | . | . | .
O=C(O)c1cc(NC(=O)C2CCCO2)cc(C(=O)O)c1 (stereo not given) | . | . | . | . | ? | .
Oc1ccccc1N1CCN(C(=S)NCCc2ccccc2)CC1 | . | 27 | . | 31 | . | .
CC(=O)Nc1ccc(NC(=O)CSc2ccc(-c3cccnc3)nn2)cc1 | ? | . | . | . | ? | .
CSCCC(NC(=O)COc1ccccc1)C(=O)N1CCOCC1 (stereo not given) | . | / | . | / | . | .
Cn1c(N)c(C(=O)COC(=O)c2cc(S(=O)(=O)NCc3ccccc3)ccc2O)c(=O)n(C)c1=O | / | / | .[11.6 µM] | / | / | /
CCOC(=O)c1cc2ccc(OC)cc2oc1=O | . | 18 | . | 66 | . | .
CCC(CC)CN1C(N(C)C)=NC[C@@H]1CC(C)C | ? | / | . | / | 8.3µM | .
Cn1c(O)c(C(=NCCc2c[nH]c3ccccc23)c2ccccc2)c(=O)n(C)c1=O | 9.3µM | . | . | . | ? | .
OCc1c[nH]c2ccccc12 | ? | / | . | / | ? | /
Cc1ccc(C(=O)OCc2nc3ccccc3s2)o1 | . | / | . | / | . | .
COc1cccc(-c2nc(N3CCN(C)CC3)c3ccccc3n2)c1O | . | 14 | . | . | . | .
CCN(c1cccc(C)c1)S(=O)(=O)c1cc(CN2C(=O)c3cccnc3C2=O)ccc1OC | . | 19.2 | . | 92.2 | . | .
COc1ccc(C(=O)/C=C/Nc2cccc(C)n2)cc1OC | . | 65 | . | + | . | .
COc1ccc(-c2noc(CCCC(=O)NCC3CCCO3)n2)cc1 (stereo not given) | . | . | . | . | ? | .
CCCCOc1ccc(C(=O)NCCc2ccccc2)cc1 | . | 42 | . | 91 | 2.6µM | ?
O=C(O)Cc1sc(Nc2ccc(Cl)cc2)nc1-c1cccs1 | . | 47 | . | 75 | . | .
CC(=O)NC(Cc1c[nH]c2ccccc12)C(=O)OCC(=O)N1CCN(S(=O)(=O)c2ccc(Cl)cc2)CC1 (stereo not given) | / | / | . | / | / | /
CCOCC(O)COc1ccc(NC(=O)CC[S+](C)C)cc1 (stereo not given) | . | / | / | / | . | /
C[C@@H]1CN([C@H](C)CO)C(=O)CCCn2nncc2CO[C@@H]1CN(C)C(=O)c1ccccc1 | / | / | . | / | / | /
CCOC(=O)CN(C(=O)CSc1nnc(-c2cccc(OC)c2)o1)c1ccc(F)cc1 | ? | 15 | . | . | ? | ?
CCC(C)Sc1cc(C)c(C#N)c2nc3ccccc3n12 (stereo not given) | 8.3µM | . | .[2.32 µM] | . | 2.9µM | .
CCOC(=O)CSc1nc2cc(OC)ccc2cc1C#N | . | 22 | . | 116 | . | .
SMILES | Pf growth 48h | CHX counter | AMA1-RON2 inh | Shiga inhibitor | Pf growth 96h | SARS PLP yeast
CN(C)C(=O)Oc1ccc(OC(=O)c2ccccc2)cc1 | . | 39 | . | 20 | . | .
O=C(CSc1ccccn1)c1ccc2c(c1)OCO2 | . | 37.2 | . | 38.9 | . | .
CCOC(=O)C1(C)CCCN1C(=O)c1ccc(OC)c(F)c1 (stereo not given) | / | / | . | / | / | /
CC(=O)c1ccc(NC(=O)c2ccc3nc(-c4ccco4)c(-c4ccco4)nc3c2)cc1 | 11.7µM | . | . | . | / | .
CCCCC(CC)COC(=O)c1ccccc1O (stereo not given) | . | . | / | . | . | /
Cc1ccc(N2C(=O)C3C4CC(=O)C(c5ccccc54)C3C2=O)cc1 (stereo not given) | . | . | . | . | . | .
COc1ccc(-c2nnc(SCc3nnc(-c4ccc(Cl)cc4)o3)n2-c2ccccc2)cc1 | . | 24.1 | . | . | ? | /
COc1ccc(NC(=O)c2cc3c(-c4ccc(OC)c(OC)c4)nn(C)c3s2)cc1OC | / | 51.3 | . | 100.0 | . | .
Cc1nn(-c2ccccc2)c(Cl)c1/C=N\NC(=O)c1cncc(Br)c1 | . | . | . | . | . | .
Cc1ccc(C)c(NC(=S)Nc2cccnc2)c1 | . | . | . | . | . | .
COC(=O)Cc1ccc(NC(C)=O)cc1 | . | / | . | / | . | .
CNC(=O)[C@H](Cc1c[nH]c2ccccc12)NC(=O)[C@@H](CC(=O)NO)CC(C)C | 3.8µM | / | / | / | . | /
COc1ccccc1NC=C1C(=O)OC2(CCCCC2)OC1=O | . | 30.7 | . | . | . | .
CC1=NN(c2ccccc2)C(=O)/C1=C/c1c(O)n(-c2ccc(F)cc2)[nH]c1=O | . | 24.3 | . | . | . | .
CC(C)(C)c1ccc(-c2nc(C#N)c(NCc3ccncc3)o2)cc1 | ? | 57 | . | 91 | / | .
O=[N+]([O-])c1ccc(C[n+]2cccc3ccccc32)cc1 | 10µM | . | . | . | ? | .
CCSCc1nc2ccccn2c1Br | . | . | . | . | ? | .
CCCCOC(=O)c1ccc(NC(=O)c2c(N)n(C)c(=O)[nH]c2=O)cc1 | / | / | . | / | / | /
c1ccc2c(N3CCCC3)nc(-c3ccncc3)nc2c1 | ? | . | . | . | ? | .
Cc1nn(Cc2cccc(F)c2)c(C)c1NC(=O)c1c(Cl)cnn1C | . | . | . | . | . | .
O=c1[nH]c2ccccc2nc1Cc1ccccc1 | . | . | . | . | ? | .
Cc1ccccc1Nc1n[nH]c(=S)s1 | / | / | . | / | / | /
CCCCc1ccc(NC(=S)N2CCN(C)CC2)cc1 | . | 20 | . | . | ? | .
CCOC(=O)N/N=C/c1ccc(OCCSc2ccc(Cl)cc2)c(OCC)c1 | 1.9µM | . | . | . | 3.3µM | .
Cc1ccccc1CC(=O)N1CCCC(CCC(=O)N2CCN(c3ccccn3)CC2)C1 (stereo not given) | ? | . | . | . | . | .
